Screening results as filed in PubChem.
HP1b binding inh – blocks HP1-beta chromodomain binding to methylated histone tails | AlphaScreen HP1-beta / biotin-H3K9me3 peptide binding | P83916 | AID 540317 | Potency, µM (top dose mostly 114 µM), most hits filed as inhibitors | 0.56% of 390,000 active; note: nearly all actives have a fitted effect of over 70% in size
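AlphaScreen: HP1-beta (50 nM) preformed 30 min with biotin-H3(1-18)K9me3 peptide (50 nM) in PBS pH 7.4, 0.01% Tween-20. Compound added for 30 min at RT, then streptavidin donor/nickel chelate acceptor beads (10 ug/mL) for 30 min.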
PI5P4Ka inh – inhibitors of human PI5P4K alpha | P48426 | PI5P4Kalpha enzyme, ADP-Glo luminescence, 60 min; active compounds read low | max response, % | 1.2% of 330,000 active | AID 652105; active = max response of -50% or lower; inconclusive = between -30% and -50%; inactive = -30% or higher; note: value at the top dose of about 77 µM
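Quantitative HTS of the MLSMR library against PI5P4Kalpha with substrate. ATP added last at 5 microM final; room temperature, 60 minutes. Remaining ATP depleted, ADP converted and read as luminescence.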
BAZ2B inh – blocks human BAZ2B; Q9UIF8; AlphaScreen BAZ2B-H3K14Ac peptide displacement; Potency, µM (titrated, usually from 114 µM), usual class: inhibitors; 4.4% of 360,000 active; AID 504333; note: nearly all actives have a fitted effect of over 60% in size
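AlphaScreen luminescence quantifies BAZ2B engagement of H3K14Ac peptide; the protein and biotinylated peptide are both at 50 nM final, buffer PBS pH 7.4 with 0.01% Tween-20, all steps at room temperature.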
JMJD2E inh-1 – JMJD2E (human) inhibition; B2RXH2; AID 2147; JMJD2E catalytic domain, FDH-coupled NADH fluorescence; Potency, µM (titrated, usually from 57.1 µM), hits mostly inhibitors; 1.6% of 230,000 active; active = well fitted inhibition curve with a large enough effect, not every such curve was filed as active; inconclusive = small, poorly fitted or top-dose-only effect, or another doubt; inactive = no such curve, though single readings can be large or run the other way; note: nearly all actives have a fitted effect of over 50% in size
L3MBTL1 inh-1 – blocks human L3MBTL1. Q9Y468. AlphaScreen L3MBTL1–H3K9me1 peptide binding. Potency, µM (top dose mostly 57.1 µM), most hits filed as inhibitors. 0.66% of 230,000 active. AID 485360; note: nearly all actives have a fitted effect of over 60% in size
Target sequence (Q9Y468 whole entry, looked up): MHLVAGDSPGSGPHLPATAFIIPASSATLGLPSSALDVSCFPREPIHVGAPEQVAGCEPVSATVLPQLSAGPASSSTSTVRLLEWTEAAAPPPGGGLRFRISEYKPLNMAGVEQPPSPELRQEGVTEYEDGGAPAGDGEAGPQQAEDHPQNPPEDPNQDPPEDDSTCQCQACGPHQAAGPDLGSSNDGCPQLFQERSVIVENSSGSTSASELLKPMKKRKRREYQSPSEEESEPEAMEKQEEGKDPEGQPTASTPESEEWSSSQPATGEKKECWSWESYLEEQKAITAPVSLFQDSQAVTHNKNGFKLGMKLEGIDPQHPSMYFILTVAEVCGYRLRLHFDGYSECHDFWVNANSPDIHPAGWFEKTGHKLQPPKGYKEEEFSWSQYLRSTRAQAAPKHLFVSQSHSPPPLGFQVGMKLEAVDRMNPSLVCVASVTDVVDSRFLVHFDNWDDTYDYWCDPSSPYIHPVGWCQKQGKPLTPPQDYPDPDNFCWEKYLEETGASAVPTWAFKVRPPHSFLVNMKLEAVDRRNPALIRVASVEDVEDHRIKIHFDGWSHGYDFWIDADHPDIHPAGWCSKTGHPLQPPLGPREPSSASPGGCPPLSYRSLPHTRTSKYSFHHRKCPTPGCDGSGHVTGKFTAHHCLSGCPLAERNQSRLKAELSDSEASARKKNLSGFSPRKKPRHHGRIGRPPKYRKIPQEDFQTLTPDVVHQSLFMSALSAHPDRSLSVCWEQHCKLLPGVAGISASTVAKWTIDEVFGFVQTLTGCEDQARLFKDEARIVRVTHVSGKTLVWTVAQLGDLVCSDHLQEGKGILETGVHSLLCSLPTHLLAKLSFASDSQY
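Read-out is AlphaScreen signal from streptavidin donor and nickel chelate acceptor beads (10 ug/mL final each) bridging L3MBTL1 (50 nM) and biotinylated K9-monomethylated H3(1-15) peptide (75 nM), after 30 min compound exposure at room temperature.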
JMJD2A Tudor inh – JMJD2A Tudor domain (human) inhibition; Potency, µM (doses to about 114 µM), usual class: inhibitors; AID 504339; O75164; AlphaScreen JMJD2A-Tudor / H3K4me3 peptide binding; 4.4% of 390,000 active; note: nearly all actives have a fitted effect of over 50% in size
L3MBTL1 inh-2 – validation of human L3MBTL1 methyl-lysine binding inhibitors; shares compounds with L3MBTL1 inh-1; L3MBTL1 methyl-lysine binding inhibition, biochemical qHTS; Potency, µM, most hits filed as inhibitors; 91% of 500 active; AID 540279; note: nearly all actives have a fitted effect of over 70% in size
L3MBTL1 ctr – interferes with AlphaScreen signal in L3MBTL1 counterscreen; shares compounds with L3MBTL1 inh-1; AlphaScreen counterscreen, signal inhibition; Potency, µM (highest dose often 57.1 µM), usual class: inhibitors; 500 tested, under 10 active
JMJD2E inh-2 – JMJD2E demethylase inhibition by 8HQ compounds. shares compounds with BAZ2B inh. JMJD2E demethylase, FDH-coupled NADH fluorescence. Potency, µM (series often up to 57 µM), most hits filed as inhibitors. 89% of 130 active. AID 493212
ME-1 prolif – reduces ME-1 leukemia cell proliferation. shares compounds with BAZ2B inh. ME-1 cell proliferation, ATP luminescence, 48 h. Potency, µM (doses to about 56.1 µM), hits mostly inhibitors. 20% of 140 active
JMJD2E inh-3 – confirmation of inhibitors of human JMJD2E demethylase | Potency, µM (series often up to 56.8 µM), usual class: inhibitors | 93% of 140 active | shares compounds with JMJD2A Tudor inh | Recombinant JMJD2E, FDH-coupled NADH fluorescence (FDH is formaldehyde dehydrogenase)
FDH inh – counter-screen for JMJD2E inhibitors: Pseudomonas putida formaldehyde dehydrogenase. shares compounds with JMJD2A Tudor inh. FDH enzyme assay, NADH fluorescence kinetic. Potency, µM (titrated, usually from 56.7 µM), usual class: inhibitors. 10% of 140 active
G9a confirm – inhibits human G9a histone lysine methyltransferase, hit confirmation; shares compounds with JMJD2A Tudor inh; AID 588344; 89% of 370 active; Potency, µM, usual class: inhibitors; G9a H3K9 monomethylation, AlphaScreen, 2 h; note: nearly all actives have a fitted effect of over 65% in size
ADP-Glo interf – counter-screen for PI5P4K inhibitors: ADP-Glo detection interference, no enzyme. AID 743285. ADP-Glo detection counter-screen, luciferase luminescence, no enzyme. shares compounds with PI5P4Ka inh. Potency, µM (doses to about 76.9 µM), usual class: inhibitors. 1,100 tested, under 10 active
Large screens that a line does not name were inactive (follow-up assays come after a bar, where shown). Hits are enriched below; roughly 5.7% of the tested compounds scored in any of these assays. Unless noted, calls come from the whole dose curve; as a rule, active = well fitted curve in the direction sought with a large enough effect; inconclusive = small, poorly fitted or top-dose-only effect, or another doubt; inactive = no such curve, though single readings can be large; an effect the other way counts as inactive or inconclusive.

COc1ccc(CN2CCN(Cc3ccccc3OC)CC2)cc1	HP1b binding inh inconclusive, BAZ2B inh 25µM, JMJD2A Tudor inh 4µM (no result: JMJD2E inh-1, L3MBTL1 inh-1) | G9a confirm 3.6
COc1ccc2c(c1)[C@@]13CCCCC1[C@@H](C2)N(C)CC3 (stereo partly specified)	none (no result: HP1b binding inh, PI5P4Ka inh, BAZ2B inh, L3MBTL1 inh-1, JMJD2A Tudor inh)
CC(N)c1cccc(Cl)c1Cl (stereo unspecified)	none (no result: HP1b binding inh, PI5P4Ka inh, BAZ2B inh, L3MBTL1 inh-1, JMJD2A Tudor inh)
COc1ccc(C(=O)C2CCCN(Cc3ccon3)C2)c(OC)c1 (stereo unspecified)	PI5P4Ka inh -84 | ADP-Glo interf inactive
O=C1NC(=O)N(CCC2=CCCCC2)C(=O)/C1=C/c1ccc(O)cc1	PI5P4Ka inh inconclusive, JMJD2E inh-1 inconclusive
COc1ccc(CCNCc2ccncc2)cc1OC	HP1b binding inh inconclusive, BAZ2B inh 50µM, JMJD2E inh-1 inconclusive, JMJD2A Tudor inh 11µM (no result: PI5P4Ka inh, L3MBTL1 inh-1) | G9a confirm 45
CCOc1ccccc1OCCCCN1CCCC1	HP1b binding inh inconclusive, BAZ2B inh inconclusive, L3MBTL1 inh-1 28µM, JMJD2A Tudor inh 32µM | L3MBTL1 inh-2 inconclusive | L3MBTL1 ctr inconclusive
CCC(=O)Oc1ccc(C(=O)Nc2cccc(C(=O)c3ccccc3)c2)cc1	PI5P4Ka inh -67, BAZ2B inh inconclusive | ADP-Glo interf inactive
CCCCCCNC(=O)N[C@@H](Cc1ccc(O)cc1)C(=O)NCCC[C@H]1CN2C(=NC[C@H]2C)N1CC1CCC1	none (no result: L3MBTL1 inh-1)
C=CCN1C(=O)NC(=O)/C(=C/c2ccoc2)C1=O	PI5P4Ka inh -69, L3MBTL1 inh-1 22µM, JMJD2A Tudor inh inconclusive | L3MBTL1 inh-2 17 | L3MBTL1 ctr inactive
Cc1cccc(OCC(=O)N2CCN(Cc3ccncc3)CC2)c1	BAZ2B inh 18µM, JMJD2E inh-1 inconclusive, JMJD2A Tudor inh 1.3µM (no result: L3MBTL1 inh-1) | G9a confirm 8.9
O=C(O)/C=C\CO	none (no result: HP1b binding inh, PI5P4Ka inh, BAZ2B inh, L3MBTL1 inh-1, JMJD2A Tudor inh)
CNCCc1ccc(OC)c(OC)c1	none (no result: L3MBTL1 inh-1)
Oc1cccc2cc(N3CCNCC3)cnc12	none (no result: HP1b binding inh, PI5P4Ka inh, BAZ2B inh, JMJD2E inh-1, L3MBTL1 inh-1, JMJD2A Tudor inh) | JMJD2E inh-2 inconclusive | JMJD2E inh-3 inconclusive | FDH inh inactive
N#CC1c2ccccc2-n2nncc2CN1Cc1cc(Cl)cc(Cl)c1 (stereo unspecified)	PI5P4Ka inh -60 (no result: BAZ2B inh, JMJD2E inh-1, L3MBTL1 inh-1) | ADP-Glo interf inactive
CC(=O)CCC(C)=O	none (no result: JMJD2E inh-1)
CN(C)c1ccc(NC(=O)Oc2ccccc2)cc1	BAZ2B inh 45µM, JMJD2E inh-1 inconclusive, JMJD2A Tudor inh inconclusive (no result: L3MBTL1 inh-1) | G9a confirm 1.4
Oc1ccc2c3c1OC1C(O)CC[C@]4(O)C(C2)N(CC2CCC2)CC[C@]314 (stereo partly specified)	none (no result: HP1b binding inh, PI5P4Ka inh, BAZ2B inh, L3MBTL1 inh-1, JMJD2A Tudor inh)
COC[C@H]1OC(=O)c2coc3c2[C@@]1(C)C1=C(C3=O)C2CCC(=O)[C@@]2(C)C[C@H]1OC(C)=O (stereo partly specified)	none (no result: HP1b binding inh, PI5P4Ka inh, BAZ2B inh, L3MBTL1 inh-1, JMJD2A Tudor inh)
COCC#CCN1CCCCC1c1cccnc1 (stereo unspecified)	none (no result: HP1b binding inh, PI5P4Ka inh, BAZ2B inh, L3MBTL1 inh-1, JMJD2A Tudor inh)
COc1ccc(OCC(=O)N2CCN(Cc3cccc(OC)c3OC)CC2)cc1	HP1b binding inh inconclusive, BAZ2B inh 50µM, JMJD2A Tudor inh 7.9µM (no result: PI5P4Ka inh, JMJD2E inh-1, L3MBTL1 inh-1) | G9a confirm 29
Cc1ccc(-c2nc3c(=O)n(C)c(=O)nc-3n(C)n2)cc1	none (no result: PI5P4Ka inh, BAZ2B inh, JMJD2E inh-1, L3MBTL1 inh-1)
Cc1cc(C=C2C(=O)NC(=S)NC2=O)c(C)n1-c1ccc2c(c1)OCO2	PI5P4Ka inh -72, BAZ2B inh inconclusive, L3MBTL1 inh-1 22µM, JMJD2A Tudor inh inconclusive | L3MBTL1 inh-2 21 | L3MBTL1 ctr inactive
Cc1cc(=O)oc2cc(Oc3ccc([N+](=O)[O-])cc3C(F)(F)F)ccc12	JMJD2A Tudor inh inconclusive (no result: BAZ2B inh, JMJD2E inh-1, L3MBTL1 inh-1)
CC(C)[C@@]1(NC(=O)[C@H]2CC3c4cccc5[nH]cc(c45)C[C@H]3N(C)C2)O[C@@]2(O)C3CCCN3C(=O)[C@@H](Cc3ccccc3)N2C1=O (stereo partly specified)	none (no result: HP1b binding inh, PI5P4Ka inh, BAZ2B inh, JMJD2E inh-1, L3MBTL1 inh-1, JMJD2A Tudor inh) | ME-1 prolif inconclusive
